The assay concerns Trichoderma virens ATCC 9645. The experiment in a line: growth yield (OD600) relative to untreated control; higher = less growth inhibition. As to conditions: compound concentration: 100 uM. The procedure, abridged:
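A biocide at 200 ng ml^−1 was co-applied to some wells, and library compounds were present in all test wells at 100 μM final. The wells held 100 μl of Trichoderma virens ATCC 9645 spores at 15,000 spores ml^−1 in potato dextrose broth, grown at 30 °C in 96-well plates, with OD600 read at 40 h and 72 h. Results are relative growth against the control without either agent, averaged across duplicate screens.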

Counter-ions that a name gives are not always drawn. ± gives the standard error. Out of some 1,300 compounds screened, about 75 (6%) showed an effect of 50% or more. This excerpt belongs to a sample that is enriched for strong results.

As for `CC1(C)O[C@@H]2C[C@H]3[C@@H]4C[C@H](F)C5=CC(=O)C=C[C@]5(C)[C@H]4[C@@H](O)C[C@]3(C)[C@]2(C(=O)CO)O1` [Flunisolide], the growth yield was found to be 100.5 ± 0.48% (40 h) and 96.5 ± 1.3% (72 h).
Take `COc1ccc2[nH]c([S+]([O-])Cc3ncc(C)c(OC)c3C)nc2n1` (stereo not drawn) [Tenatoprazole]: the growth yield runs as follows: (40 h) 98.8 ± 4.8%; (72 h) 102 ± 1.6%.
The corresponding values for `O=C(O)[C@H]1/C(=C/CO)O[C@@H]2CC(=O)N21` [Clavulanate potassium salt] are 95.5 ± 2.4% and 87.9 ± 3.4%.
The corresponding values for `Oc1ccc(OCc2ccccc2)cc1` [Monobenzone] are 48.6 ± 0.64% and 53.3 ± 1.7%.
The corresponding values for `CC(C)(C)NC(=O)[C@@H]1C[C@@H]2CCCC[C@@H]2CN1C[C@@H](O)[C@H](Cc1ccccc1)NC(=O)[C@H](CC(N)=O)NC(=O)c1ccc2ccccc2n1` [Saquinavir mesylate] are 110 ± 3.3% and 107 ± 3.1%.
For the molecule `CN(C)/N=N/c1[nH]cnc1C(N)=O` [Dacarbazine], the growth yield (40 h) was 95.6 ± 1.9% and the growth yield (72 h) was 98 ± 3.4%.
The corresponding values for `Cc1ncc([N+](=O)[O-])n1CC(O)CCl` (stereo not drawn) [Ornidazole] are 99.8 ± 2.9% and 103 ± 2.3%.
The corresponding values for `CCOC(=O)C1=C(COCCN)NC(C)=C(C(=O)OC)C1c1ccccc1Cl` (stereo not drawn) [Amlodipine] are 105 ± 12% and 113 ± 11%.
As to `CCCCNc1ccc(C(=O)OCCOCCOCCOCCOCCOCCOCCOCCOCCOC)cc1` [Benzonatate], the growth yield is, setting by setting: (40 h) 92.1 ± 2.5%; (72 h) 89.1 ± 2.1%.
As for `CNC(=O)c1c(I)c(C(=O)NCC(=O)Nc2c(I)c(C(=O)O)c(I)c(C(=O)NCCO)c2I)c(I)c(N(C)C(C)=O)c1I` [Ioxaglic acid], the growth yield is, setting by setting: (40 h) 105 ± 5.2%; (72 h) 101 ± 2.2%.
The corresponding values for `CC/C(=C(\c1ccccc1)c1ccc(OCCN(C)C)cc1)c1ccccc1` [Tamoxifen citrate] are 1.11 ± 0.48% and 1.26 ± 0.21%.
The corresponding values for `CCCCCOC(=O)Nc1nc(=O)n([C@@H]2O[C@H](C)[C@@H](O)[C@H]2O)cc1F` [Capecitabine] are 105.2 ± 0.64% and 103.2 ± 0.84%.
As to `CCOC(=O)[C@H](CCc1ccccc1)N[C@H]1CCc2ccccc2N(CC(=O)O)C1=O` [Benazepril hydrochloride], the growth yield reads like this: (40 h) 104 ± 3.5%; (72 h) 105 ± 2.1%.
As to `O=C(NCCN1CCOCC1)c1ccc(Cl)cc1` [Moclobemide], the growth yield is 102 ± 2.1% (40 h) and 106 ± 2% (72 h).
With `O=C1c2cccc3c2[C@H](CCC3)CN1[C@@H]1CN2CCC1CC2` [Palonosetron hydrochloride], the growth yield runs as follows: (40 h) 103 ± 6%; (72 h) 99 ± 4.2%.
As to `CCOC(=O)O[C@]1(C(=O)OCCl)CC[C@H]2[C@@H]3CCC4=CC(=O)C=C[C@]4(C)[C@H]3[C@@H](O)C[C@@]21C` [Loteprednol etabonate], the growth yield runs as follows: (40 h) 97.7 ± 3.6%; (72 h) 97.4 ± 3.5%.
Regarding `CN(C)CCCSC(=N)N` [Dimaprit dihydrochloride], the growth yield runs as follows: (40 h) 102 ± 3.3%; (72 h) 99.5 ± 3.2%.
The corresponding values for `Clc1ccc(C(Cn2ccnc2)OCc2ccsc2Cl)c(Cl)c1` (stereo not drawn) [Tioconazole] are 2.22 ± 1.6% and 1.89 ± 0.84%.
The corresponding values for `CCCN(CCC)CCc1cccc2c1CC(=O)N2` [Ropinirole hydrochloride] are 99.43 ± 0.64% and 103 ± 1.1%.
The corresponding values for `CN(C)CCN(Cc1ccccc1)c1ccccn1` [Tripelennamine hydrochloride] are 107 ± 1.4% and 100 ± 1.6%.
With `CCOC(=O)[C@H](CCc1ccccc1)N[C@@H](C)C(=O)N1Cc2ccccc2C[C@H]1C(=O)O` [Quinapril hydrochloride], the growth yield reads like this: (40 h) 98.8 ± 3.8%; (72 h) 98.1 ± 1.1%.
Consider `N=C(N)NC(=O)Cc1c(Cl)cccc1Cl` [Guanfacine hydrochloride], for which the growth yield runs as follows: (40 h) 97.1 ± 1.4%; (72 h) 101.3 ± 0.63%.
The corresponding values for `CCCCCCCN(CC)CCCC(O)c1ccc(NS(C)(=O)=O)cc1` (stereo not drawn) [Ibutilide fumarate] are 100 ± 2.9% and 101 ± 2.5%.
The corresponding values for `Nc1ncn(C2OC(CO)C(O)C2O)c(=O)n1` (stereo not drawn) [Azacytidine-5] are 89.4 ± 5.9% and 88.4 ± 4.3%.
As to `Cc1ccccc1OCC(O)CO` (stereo not drawn) [Mephenesin], the growth yield (40 h) was 98 ± 3.3% and the growth yield (72 h) was 99.5 ± 3.5%.
The corresponding values for `CCCCCCNC(=O)n1cc(F)c(=O)[nH]c1=O` [Carmofur] are 16.4 ± 0.48% and 33.1 ± 5.5%.
The corresponding values for `NC(Cc1cc(I)c(Oc2cc(I)c(O)c(I)c2)c(I)c1)C(=O)O` (stereo not drawn) [Thyroxine (L)] are 98 ± 2.1% and 94.5 ± 3.9%.
With `CN1CCN(C2=Nc3cc(Cl)ccc3Nc3ccccc32)CC1` [Clozapine], the growth yield runs as follows: (40 h) 102 ± 2.4%; (72 h) 104.77 ± 0.1%.
The corresponding values for `CCc1oc2ccccc2c1C(=O)c1cc(Br)c(O)c(Br)c1` [Benzbromarone] are 40.7 ± 5.7% and 77.8 ± 4.8%.
For `CC(COc1ccccc1)N(CCCl)Cc1ccccc1` (stereo not drawn) [Phenoxybenzamine hydrochloride], the growth yield stood at 104 ± 4.6% (40 h) and 103 ± 4.2% (72 h).
The corresponding values for `CN1CCC(=C2c3ccccc3Sc3ccccc32)CC1` [Pimethixene maleate] are 85.77 ± 0.64% and 95.2 ± 1.9%.
In the case of `CC(Cc1cccc(C(F)(F)F)c1)NCCOC(=O)c1ccccc1` (stereo not drawn) [Benfluorex], the growth yield is 83.5 ± 3.5% (40 h) and 95.9 ± 1.9% (72 h).
The corresponding values for `CCCC(=O)Nc1ncnc2c1ncn2[C@@H]1O[C@@H]2COP(=O)(O)O[C@H]2[C@H]1OC(=O)CCC` [Bucladesine sodium salt] are 97.69 ± 0.79% and 97.75 ± 0.42%.
In the case of `Nc1c2ccccc2nc2ccccc12` [Aminacrine], the growth yield reads like this: (40 h) 98.64 ± 0.48%; (72 h) 96.9 ± 2.9%.
As to `Cn1c(=O)c2c(ncn2CC(=O)O)n(C)c1=O` [Acefylline], the growth yield amounted to 96.6 ± 1.9% (40 h) and 95.12 ± 0.94% (72 h).
The corresponding values for `N=C(N=C(N)N)N1CCOCC1` [Moroxidine hydrochloride] are 106 ± 4.3% and 104 ± 1.9%.
For the molecule `C[C@@H]1C[C@H]2[C@@H]3C[C@H](F)C4=CC(=O)C=C[C@]4(C)[C@@]3(F)[C@@H](O)C[C@]2(C)[C@@]1(O)C(=O)COC(=O)C(C)(C)C` [Flumethasone pivalate], the growth yield was 106 ± 7.2% (40 h) and 104 ± 5.3% (72 h).
The corresponding values for `c1ccc(-c2ccc(C(c3ccccc3)n3ccnc3)cc2)cc1` (stereo not drawn) [Bifonazole] are 2.86 ± 1.9% and 1.99 ± 0.94%.
The corresponding values for `CCCCOC(=O)c1ccc(O)cc1` [Butylparaben] are 46.4 ± 2.2% and 49.5 ± 0.84%.
`Nc1ccccc1S(N)(=O)=O` [2-Aminobenzenesulfonamide] registered a growth yield (40 h) of 93.7 ± 1.6% and a growth yield (72 h) of 94.39 ± 0.63%.
With `Cc1noc(NS(=O)(=O)c2ccc(N)cc2)c1C` [Sulfisoxazole], the growth yield is, setting by setting: (40 h) 87.4%; (72 h) 96.2 ± 1.8%.
In turn, `CN1CCN(CCCN2c3ccccc3Sc3ccc(Cl)cc32)CC1` [Prochlorperazine dimaleate] returned a growth yield (40 h) of 31 ± 8.7% and a growth yield (72 h) of 108 ± 2.4%.
Take `CC1(C)[C@@H](OC(=O)CCC(=O)O)CC[C@]2(C)[C@H]3C(=O)C=C4[C@@H]5C[C@@](C)(C(=O)O)CC[C@]5(C)CC[C@@]4(C)[C@]3(C)CC[C@@H]12` [Carbenoxolone disodium salt]: the growth yield is, setting by setting: (40 h) 95 ± 4.1%; (72 h) 94.6 ± 2.1%.
The corresponding values for `CC(C)NC(=N)NC(=N)Nc1ccc(Cl)cc1` [Proguanil hydrochloride] are 110 ± 13% and 109 ± 9%.

The values above are taken from the supplement of paper PMC8007513.
